Data from PubChem BioAssay.
Measured potencies and affinities stand elsewhere. Activity calls are given as the source filed them. The limit is not given here; nearly all actives have IC50 up to about 0.98 µM.

The molecules below were run against Calcium-dependent protein kinase 1 (Plasmodium falciparum (isolate 3D7)) (UniProt P62344) (assay: PfCDPK1 kinase inhibitors, biochemical, TCAMS library (AID 1159585;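 also: inhibitors leave more ATP so luminescence rises with inhibition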)). Details: recombinant PfCDPK1, Kinase-Glo ATP depletion luminescence.
Calcium-dependent protein kinase 1 (Plasmodium falciparum (isolate 3D7)), sequence (P62344 whole entry, looked up): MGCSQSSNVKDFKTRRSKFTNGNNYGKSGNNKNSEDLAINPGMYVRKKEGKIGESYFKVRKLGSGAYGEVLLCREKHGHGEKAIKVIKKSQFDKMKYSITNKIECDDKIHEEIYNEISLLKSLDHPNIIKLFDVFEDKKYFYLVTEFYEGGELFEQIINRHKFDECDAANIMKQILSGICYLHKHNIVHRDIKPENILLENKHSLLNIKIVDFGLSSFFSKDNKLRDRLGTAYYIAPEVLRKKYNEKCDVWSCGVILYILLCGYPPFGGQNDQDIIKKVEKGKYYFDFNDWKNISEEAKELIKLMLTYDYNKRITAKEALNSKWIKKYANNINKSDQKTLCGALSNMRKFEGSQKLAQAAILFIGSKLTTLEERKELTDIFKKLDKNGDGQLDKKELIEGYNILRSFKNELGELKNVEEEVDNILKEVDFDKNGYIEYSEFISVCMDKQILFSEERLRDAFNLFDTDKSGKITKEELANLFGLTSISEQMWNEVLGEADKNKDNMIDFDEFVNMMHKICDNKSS

outcome, inactive:
O=c1cc(NCCCNCc2ccccc2-c2ccccc2)[nH]c2ccccc12, Cc1cc(OCC2CCCO2)c2cc(NC(=O)C(=O)Nc3ccc4nc(C)cc(OCC5CCCO5)c4c3)ccc2n1 (stereo not given), COc1cncc(/C=C/c2cncc(C(=O)NCCc3ccc(Cl)cc3Cl)c2)c1, NC1=NC2(CCCC2)N(c2ccc(Cl)cc2)C(N)=N1, CN1CCN(c2ccnc3ccc(NC(=O)Cc4ccc(-c5ccncc5)c5ccccc45)cc23)CC1, CN1CCN(c2ccc(CNc3ccc4ncc(-c5cccc(OC(F)(F)F)c5)n4n3)cc2)CC1, O=[N+]([O-])c1cccc(CNCC2CCN(CC3CCCCC3)CC2)c1, CCNC(=O)c1cc(S(=O)(=O)N2CCN(c3ccccn3)CC2)cs1, CN(C)CCNC(=O)[C@H](Cc1ccccc1)NC(=O)c1ccc(O)c(-c2ccc(Cl)c(Cl)c2)c1, Cc1noc(C)c1-c1cccc(C(=O)NC2CCN(CCNC(=O)C(c3ccccc3)c3ccccc3)CC2)c1, Cc1c(NCCCNCc2cc(Cl)cc(Cl)c2Cl)[nH]c2ccccc2c1=O, CCOC(=O)C(Oc1ccc2ccccc2c1)C(=O)OCC, CC(C)CN1C(=O)c2ccc(C(=O)Nc3nccs3)cc2C1=O, CC(C)c1cccc(OCC2CCN(c3ncc(C(=O)Nc4ccccc4)cc3Cl)CC2)c1, O=C(NCc1ccc(Cl)cc1)c1ccc(C(=O)NCC2CCCN2CC2CCCCC2)cc1 (stereo not given), COc1ccc(NC(=O)N2CCCN(CCCCCNC(=O)/C=C/c3ccc(Cl)cc3)CC2)cc1Cl, CC(C)CNCc1cccc(-c2cccc(CN(CCCN3CCN(C)CC3)C(=O)NC3CCCCC3)c2)c1, COc1cc(CCN(C)Cc2ccc(OC)c(OC)c2)ccc1NC(=O)c1cccc2c(=O)c3cccc(F)c3[nH]c12, COC(=O)c1ccc2nc(-c3ccc(/C=C/C(=O)NC4CCN(Cc5ccccc5)CC4)cc3)[nH]c2c1, O=C(OCc1ccccc1)N1CCc2c([nH]c3ccccc23)C1CCC(F)(F)F (stereo not given), CN(C)CCNCc1ccc(-c2ccc3c(Nc4ccc(F)cc4Cl)ccnc3c2)o1, COc1cc(NC(=O)c2sc(-c3ccc(Cl)cc3)cc2NC(=O)c2cccc(N(C)C)c2)ccc1OCCN1CCCC1, Cc1cc(NCCC(=O)Nc2ccccc2)nc(NCCc2cccs2)n1, Cc1nccn1Cc1cc(C(C)(C)C)c(O)c(C(C)(C)C)c1, CCc1cc2c(=O)c(-c3nc(C)cs3)c([C@H](N)Cc3ccc(O)cc3)oc2cc1O, CNCCNc1nccc(N2CCc3ncnc(Nc4ccc(OCc5cccc(F)c5)c(Cl)c4)c3C2)n1, Cc1[nH]c(C)c(-c2ccc(-c3ccc(C(F)(F)F)cc3C(F)(F)F)nc2)c(=O)c1Br, CN(C)C1CCN(CC#Cc2cc3ncnc(Nc4ccc(OCc5cccc(F)c5)c(Cl)c4)c3s2)CC1, CCCCCCCOc1ccc(NC(=O)Nc2ccc(Cn3ncc(N4CCCNCC4)c(Cl)c3=O)cc2)cc1, c1ccc2c3c(ccc2c1)Sc1c(ccc2ccccc12)N3, COc1ccc(CNCc2cccc(-c3cccc(-c4nc5ccccc5[nH]4)c3)c2)cc1, COc1ccc(CNCCc2cccs2)cc1-c1cccc(S(=O)(=O)NCCN2CCCC2)c1, N#Cc1cccc(Nc2ncc3c(-c4cccc(NC(=O)Cc5cccc(Cl)c5)c4)c[nH]c3n2)c1, CN1CCN(CC2(Nc3nccc(NCc4ccc(Cl)cc4Cl)n3)CCCCC2)CC1, O=S(=O)(c1c(Cl)cc(Cl)cc1Cl)N1CCCCC(c2ccc(C(F)(F)F)cc2)=N1, CCC(C)(C)C1CCc2[nH]c3ccccc3c(=O)c2C1 (stereo not given), Cc1cccc2[nH]c(-c3cccc(-c4ccc(CNCc5cccc(N)c5)cc4)c3)nc12, Oc1ccccc1CCNC1CCc2ccccc2C1 (stereo not given), Cn1cncc1-c1ccc2ncnc(Nc3ccc(OCc4ccccc4)cc3)c2c1, CC(=O)Nc1cccc(C(=O)Nc2ccc(-c3cccc(-c4nc5ccc(C(F)(F)F)cc5[nH]4)c3)cc2)c1
